Compounds with a hit are over-represented: about 8.1% of the library has one in this group of screens.
Epigenetic derep = Quantitative High-Throughput Screen for Regulators of Epigenetic Control. Potency, µM (doses to about 53.9 µM), for inactives: at the highest dose GFP activation, hits mostly activators. 280,000 compounds, 0.2% hits. murine LDR cells, GFP reporter derepression, 30 h; also: % of control where 0% means no effect; nearly all actives have a fitted effect of over 60% in size
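Readout is the number of GFP-expressing murine LDR cells, counted by cytometry following washing. Cells were treated with compound for 30 h at 37 C; the stably integrated CMV-GFP locus is normally silent.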
PINK1 expr mod = A Quantitative High throughput Screen to Identify Chemical Modulators of PINK1 Expression | PINK1 immunofluorescence, high-content cytometry, 24 h | Potency, µM (doses to about 76.6 µM), without a hit: at the top dose activation (PINK1 increase), actives largely listed as activators | 410,000 compounds, 0.2% hits | AID 624263, 2012; active = well fitted activation curve with a large enough effect; inconclusive = small, poorly fitted or top-dose-only effect; cell line not stated here; also: % of control where 0% means no effect; nearly all actives have a fitted effect of over 65% in size
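Stable cell line treated 24 h with compounds at 5 concentrations (CCCP controls), then fixed and immunostained for PINK1 plus nuclear and cell stains; PINK1 immunofluorescence quantified by laser-scanning microplate cytometry.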
RORgamma inh = qHTS for inhibitors of ROR gamma transcriptional activity | Drosophila S2 Gal4-RORgamma UAS-luciferase reporter, 20 h | Potency, µM (doses to about 53.6 µM), without a hit: at the top dose activity change, negative = inhibition, hits mostly inhibitors | 310,000 compounds, 5.4% hits; also: % is scaled to controls: 0 for no effect and ±100 for the full control effect; nearly all actives have a fitted effect of over 60% in size
Target sequence (P51450 whole entry, looked up, the tested form may be a part): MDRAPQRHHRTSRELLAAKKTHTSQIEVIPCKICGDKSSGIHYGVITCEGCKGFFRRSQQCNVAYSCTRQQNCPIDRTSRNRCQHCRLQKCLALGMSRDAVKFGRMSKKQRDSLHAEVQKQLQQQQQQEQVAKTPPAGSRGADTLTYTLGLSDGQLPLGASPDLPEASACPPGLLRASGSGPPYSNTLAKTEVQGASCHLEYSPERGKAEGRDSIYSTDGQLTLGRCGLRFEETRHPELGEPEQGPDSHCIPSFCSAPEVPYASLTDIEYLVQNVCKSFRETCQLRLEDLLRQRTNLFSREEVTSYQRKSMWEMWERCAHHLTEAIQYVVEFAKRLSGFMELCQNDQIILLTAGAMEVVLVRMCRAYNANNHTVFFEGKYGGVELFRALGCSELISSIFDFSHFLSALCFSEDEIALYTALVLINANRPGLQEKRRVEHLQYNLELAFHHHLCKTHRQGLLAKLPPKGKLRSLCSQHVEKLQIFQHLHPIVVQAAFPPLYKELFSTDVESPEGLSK
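Read-out: Photinus luciferase luminescence; inhibitors lower reporter signal. Insect Schneider cells with Gal4-ROR gamma fusion under metallothionein promoter, UAS reporter; 700 uM final copper sulfate induction, 20 hr, ambient temperature.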
VP16 counter = VP16 counterscreen qHTS for inhibitors of ROR gamma transcriptional activity | Drosophila S2 Gal4-VP16 UAS-luciferase, luminescence, 20 h | Potency, µM (doses to about 53.6 µM), without a hit: at the highest dose activity, negative = inhibition, hits mostly inhibitors | 310,000 compounds, 3.5% hits | AID 2546, 2010;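 also: Gal4-VP16 expression switched on by copper sulfate through the metallothionein promoter; % is scaled to controls: 0 for no effect and ±100 for the full control effect; nearly all actives have a fitted effect of over 50% in size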
ClpP mod = qHTS Assay for Activators of ClpP; Potency, µM (top dose mostly 57.5 µM), inactives show at the top dose activity change, negative = active; 340,000 compounds, 1.9% hits; purified B. subtilis ClpP, FRET peptide cleavage, 20 min; ATP-dependent Clp protease proteolytic subunit (Bacillus subtilis (strain 168)), P80244; AID 651965, 2013; active = well fitted falling curve with a large enough effect; inconclusive = small, poorly fitted or top-dose-only effect; inactive = no such curve, though single readings can be large or run the other way; also: the source files actives as falling curves though it sought activators and does not explain the sign; nearly all actives have a fitted effect of over 65% in size
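Buffer: 100 mM Tris/HCl pH8, 100 mM KCl, 0.05% low protease BSA, 2.5% glycerol, 0.01% Tween-20. ClpP 10 microg/mL final; 20 min RT; delta FRET normalized to ADEP and DMSO controls.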
Sfp PPTase inh = qHTS Assay for Inhibitors of Bacillus subtilis Sfp phosphopantetheinyl transferase (PPTase) | Biochemical Sfp PPTase activity, qHTS | 4'-phosphopantetheinyl transferase ffp (Bacillus subtilis), Q9F4F7 | 310,000 compounds, 3.5% hits | Potency, µM, for inactives: largest response in the series, negative = inhibition, usual class: inhibitors;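 also: the enzyme is Sfp with the accession as filed and its product quenches rhodamine fluorescence; 0% = enzyme reaction without inhibitor and -100% = no enzyme wells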
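Reaction rates are the 30-min fluorescence difference (ex 525, em 598 nm) in wells containing 15 nM Sfp, 5 uM rhodamine-CoA and 12.5 uM BHQ-2-YbbR at pH 7.6 with 10 mM MgCl2.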
* marks the source's active call; other numbers are inactive results; ? = inconclusive; . = no result given; [ ] = dose if it differs, or a comment. Unless noted, calls follow the shape of the dose curve; as a rule, active = well fitted curve in the direction sought with a large enough effect; inconclusive = small, poorly fitted or top-dose-only effect, or another doubt; inactive = no such curve, though single readings can be large; an effect the other way counts as inactive or inconclusive. Potency is read from the fitted curve at half-maximal effect.

SMILES	Epigenetic derep	PINK1 expr mod	RORgamma inh	VP16 counter	ClpP mod	Sfp PPTase inh
CC1CN(CCC(=O)NC(c2cccnc2)C(F)(F)F)Cc2cc(Cl)ccc2O1 (stereo not drawn)	.	0%	.	.	.	.
CCN(CC(=O)NCc1cccs1)C(=O)c1cccc(S(=O)(=O)Nc2ccccc2Cl)c1	.	0%	.	.	35µM*	.
Cc1ccc(NC(=S)N/N=C/c2cccn2Cc2ccccc2F)cc1	-1%	10%	0.35µM*	1.1µM*	.	-7%
Cc1cnc(-n2ncc(C(=O)NCCc3ccccn3)c2C)nc1-c1ccc(F)cc1	.	-1%	.	.	.	.
COc1ccc(N2CCN(C(=O)CCCn3c(=S)[nH]c4cc5c(cc4c3=O)OCO5)CC2)cc1	0%	.	7.1µM*	?	1%	18%
CC1=CC(C)(C)n2c(O)c(N=NC(N)=S)c3c(C)ccc1c32	-1%	1%	4.5µM*	2.5µM*	0%	17%
CC(C)C(NS(C)(=O)=O)c1nnc2n1CCN(Cc1ccc(Cl)cc1)CC2 (stereo not drawn)	.	2%	.	.	.	.
Cc1cccc(/C=N/n2c(C3CCCCC3)n[nH]c2=S)c1	.	7%	3.2µM*	7.1µM*	-1%	79µM*
CC(CCc1ccccc1)NC(=O)CN1CCN(c2ccc(O)cc2)CC1 (stereo not drawn)	-4%	0%	-26%	5%	1%	10µM*
O=c1/c(=C\c2cc([N+](=O)[O-])cc([N+](=O)[O-])c2O)sc2nc3ccccc3n12	0%	3%	1%	-5%	0%	22µM*
Cc1ccccc1/C=N/Nc1ccnc2cc(Cl)ccc12	-1%	-1%	?	?	-5%	-12%
S=c1[nH]nc(-c2cccs2)n1/N=C/c1cn(-c2ccccc2)nc1-c1cccs1	-1%	7%	7.9µM*	?	.	-3%
CN1C(=O)C2(c3ccccc31)C1CCCC=C1C(C#N)=C(N)C2(C#N)C#N (stereo not drawn)	11%	1%	2%	-18%	1%	13µM*
COC(=O)c1c(OCc2cccnc2)cc(=O)n2c1CCN(C(=O)c1c3c(nn1C)CCCC3)CC2	.	0%	.	.	.	.
COC(=O)C1=NN(C(=O)c2ccccc2)C(C)(O)C1 (stereo not drawn)	0%	-2%[38.3 µM]	-17%	-6%	-1%	12%
S=C(S)OC1CC2CC1C1CCCC21 (stereo not drawn)	6%	-1%	.	.	-3%	15%
COc1cc2c(cc1OC)CN(C(=S)Nc1cccc(Cl)c1C)CC2	3%	3%	?	-15%	32µM*	11%
COc1cc2nc(CN3CCC(Cc4ccccc4)CC3)[nH]c(=O)c2cc1OC	14%	2%	11µM*	3%	0%	10%
Cc1[nH]nc2c1C(c1ccc(N(C)C)cc1)C1=C(CC(C)(C)CC1=O)N2 (stereo not drawn)	0%	-1%	11%	1%	.	16%
CCN1CCN(c2nc(-c3ccc(F)cc3)cc(=O)[nH]2)CC1	.	1%	-7%	-5%	.	7%
CN(C)S(=O)(=O)c1cccc(NC(=S)N/N=C/c2cccc(O)c2)c1	2%	8%	8.9µM*	?	1%	18%
CCOc1ccccc1NC(=S)NC(=O)c1ccco1	.	-1%	.	.	-2%	-4%
CC(=O)c1ccc(NC(=O)CSc2nnc3ccc(-c4ccc(Br)cc4)nn23)cc1	12%	-6%	.	.	-23%	.
